We go through six compounds from PubChem BioAssay (NCATS).

The nature of assay [1]: AP1 Signaling Pathway (AID 357; active = well fitted curve in either direction with a large enough effect, not every such curve was filed as active;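 also: ME-180 reporter cells stimulated with EGF at its EC50 level; % is scaled to controls: 0 for no effect and ±100 for the full control effect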). The method, boiled down: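 Read-out was the 460nm/530nm emission ratio (excitation 405nm) after CCF4 loading for 2.5 hours at room temperature. Cells carried an AP-1-driven beta-lactamase reporter, were stimulated with EC50 EGF plus compound for 5 hours, and AC50 values came from titrations.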
The target of assay [2] is Cytochrome P450 1A2 (Homo sapiens) (UniProt P05177). The assay can be described thus: p450-cyp1a2 (AID 410; calls by dose curve; also: potency is read from the fitted curve at half-maximal effect;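 as to activity change, negative = inhibition: -100% = full effect of reference inhibitor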). The method, boiled down: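 O-Demethylation of luciferin 6' methyl ether by human CYP1A2 is monitored as luciferase luminescence. Substrate sits at Km (100uM); enzyme is 20nM. Values are scaled to 57 uM furafylline as maximal inhibition.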
Cytochrome P450 1A2 (Homo sapiens), sequence (P05177 whole entry, looked up): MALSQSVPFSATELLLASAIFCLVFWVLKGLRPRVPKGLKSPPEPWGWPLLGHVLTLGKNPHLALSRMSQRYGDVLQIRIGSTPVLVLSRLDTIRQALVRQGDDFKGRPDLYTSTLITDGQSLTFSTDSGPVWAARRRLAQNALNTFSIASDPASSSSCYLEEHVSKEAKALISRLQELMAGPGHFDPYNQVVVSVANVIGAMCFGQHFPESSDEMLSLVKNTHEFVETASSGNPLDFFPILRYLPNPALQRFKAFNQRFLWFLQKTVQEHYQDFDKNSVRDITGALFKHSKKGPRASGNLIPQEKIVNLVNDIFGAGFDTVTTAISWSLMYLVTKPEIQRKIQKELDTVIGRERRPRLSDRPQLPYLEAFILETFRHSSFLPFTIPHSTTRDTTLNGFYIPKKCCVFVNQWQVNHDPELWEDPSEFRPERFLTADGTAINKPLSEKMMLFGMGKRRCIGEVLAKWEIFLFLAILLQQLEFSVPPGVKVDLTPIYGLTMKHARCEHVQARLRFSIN
The nature of assay [3]: NFAT Signaling Pathway (AID 444; active = well fitted curve in either direction with a large enough effect, not every such curve was filed as active;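 also: carbachol stimulus at about its EC50 of 1 µM final; % is scaled to controls: 0 for no effect and ±100 for the full control effect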). Particulars: Jurkat NFAT-bla M1, carbachol, beta-lactamase ratio, 5 h. In outline:
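Jurkat cells with NFAT-driven β-lactamase reporter and co-expressed M1 receptor, stimulated with carbachol (final 1 uM, ~EC50), compound titration, 5 h at 37 °C. CCF4 loaded 1 h at RT; 460/530 nm ratio gave %activity and AC50.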

The nature of assay [4]: Stat Signaling Pathway (AID 446; active = well fitted curve in either direction with a large enough effect, not every such curve was filed as active;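 also: ME-180 cervical cancer cells given 40 pM IL-6 alongside compound; SIE-controlled beta-lactamase reporter measured as 460/530 nm FRET emission ratio; % is scaled to controls: 0 for no effect and ±100 for the full control effect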). The method, boiled down:
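Overnight-plated ME-180 cells bearing a STAT Inducible Element beta-lactamase reporter; 5 h co-exposure to compound and 40 pM IL-6; values normalized to 300 pM IL-6 and 125 nM JAK inhibitor controls.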

The target of assay [5] is Mitogen-activated protein kinase 10 (Mus musculus) (UniProt Q61831). Put plainly: JNK3 AlphaScreen Assay (AID 530; active = well fitted curve in either direction with a large enough effect, not every such curve was filed as active;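 also: kinase came from lysate of stimulated human HepG2 cells; signal reports phosphorylation of biotinylated GST-cJun 1-79 at Ser73 with 10 µM ATP; % is scaled to controls: 0 for no effect and ±100 for the full control effect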). In outline:
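Activity was read by AlphaScreen after JNK3-containing HepG2 lysate (cytokine pre-activated) phosphorylated biotinylated GST-cJun with 10 uM ATP at room temperature. Phospho-Ser73 cJun antibody with Protein-A acceptor beads provided detection.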
(Bead proximity is the source of the signal in Alpha formats.)

For assay [6], the target named is 3',5'-cyclic-AMP phosphodiesterase 4B (Homo sapiens) (UniProt Q07343). The assay can be described thus: qHTS Assay for Inhibitors of PDE-IV (AID 607; active = well fitted activation curve with a large enough effect in the main read-out, with a control signal flat, not every such curve was filed as active; also: % of control where 0% means no effect). The method, boiled down:
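Live HEK293 cells with a modified cyclic nucleotide-gated (CNG) channel report intracellular cAMP via membrane-potential dye fluorescence (ex 535/em 590 nm). Endogenous PDE-IV was targeted. Compounds were tested at up to 22.9 uM final; RO 20-1724 100 uM served as control.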

Assay [7] addresses Cytochrome P450 3A4 (Homo sapiens) (UniProt P08684). The assay can be described thus: qHTS Assay for Activators of Cytochrome P450 3A4 (AID 885). Also: nearly all actives have a fitted effect of over 65% in size. The method, boiled down: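 Using 20nM recombinant human CYP3A4 in potassium phosphate (200mM), substrate Luciferin-PPXE at 25uM, luminescent luciferin detection followed a 60-min RT NADPH reaction; data scaled to 57 uM ketoconazole.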

A short description of assay [8]: qHTS Assay for Lipid Storage Modulators (AID 1519; calls by dose curve). Particulars: Drosophila S3 cells, BODIPY lipid droplet/cell ratio, laser cytometry, cells loaded with oleic acid. In outline:
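Cells seeded at 5,000 per well were treated with compounds over a concentration series and loaded with oleic acid (400 uM, as added). Lipid droplet fluorescence (488 nm excitation, 500-530 nm channel) was read by laser-scanning cytometry and normalized to 20 uM Triacsin C.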
In general terms: In qHTS, concentration-response curves come from the screen itself.

Assay [9] deals with Ubiquitin carboxyl-terminal hydrolase 1 (Homo sapiens) (UniProt O94782). Put plainly: Inhibitors of USP1/UAF1: Pilot qHTS (AID 504865).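 Also: rhodamine fluorescence freed from ubiquitin-rhodamine substrate followed over time; top concentration of the series differs between compounds; % is scaled to controls: 0 for no effect and ±100 for the full control effect; nearly all actives have a fitted effect of over 35% in size.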 In outline:
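In 50mM HEPES pH 7.8 containing 0.5mM EDTA, 1mM TCEP, 0.1 mg/ml BSA and 0.01% Tween-20, 1nM USP1/UAF1 is exposed to compound for 15 min, then Ub-Rho (150nM final) is added and fluorescence is read over time.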

Assay [10] deals with Glucocorticoid receptor (Homo sapiens) (UniProt P04150). Put plainly: GR-GFP Redistribution (AID 450;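 active = compounds whose dose series gives a full or clear partial fitted curve of increased nuclear translocation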; also: potency is read from the fitted curve at half-maximal effect). Particulars: U2OS GR-GFP nuclear translocation, laser cytometry, 2 h.
Glucocorticoid receptor (Homo sapiens), sequence (P04150 whole entry, looked up, the tested form may be a part): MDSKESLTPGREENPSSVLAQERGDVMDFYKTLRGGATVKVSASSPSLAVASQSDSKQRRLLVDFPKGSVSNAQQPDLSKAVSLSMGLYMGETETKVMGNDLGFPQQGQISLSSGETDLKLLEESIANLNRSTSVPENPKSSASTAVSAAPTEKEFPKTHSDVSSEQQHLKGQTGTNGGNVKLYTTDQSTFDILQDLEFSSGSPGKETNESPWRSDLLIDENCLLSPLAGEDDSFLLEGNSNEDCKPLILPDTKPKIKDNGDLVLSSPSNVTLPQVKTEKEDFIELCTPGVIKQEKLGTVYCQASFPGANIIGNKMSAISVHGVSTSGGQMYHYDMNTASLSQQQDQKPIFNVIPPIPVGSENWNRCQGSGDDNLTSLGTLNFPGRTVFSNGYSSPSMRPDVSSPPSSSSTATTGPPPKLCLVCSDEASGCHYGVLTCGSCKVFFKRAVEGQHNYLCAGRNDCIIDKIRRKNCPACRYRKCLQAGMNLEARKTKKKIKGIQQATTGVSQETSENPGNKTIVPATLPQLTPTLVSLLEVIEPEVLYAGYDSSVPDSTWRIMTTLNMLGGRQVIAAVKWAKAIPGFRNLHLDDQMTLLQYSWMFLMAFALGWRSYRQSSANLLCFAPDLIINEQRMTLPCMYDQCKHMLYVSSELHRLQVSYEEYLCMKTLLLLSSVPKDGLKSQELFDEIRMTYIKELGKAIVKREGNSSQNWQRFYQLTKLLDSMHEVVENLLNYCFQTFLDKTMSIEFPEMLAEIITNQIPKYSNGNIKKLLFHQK
Assay [11] has the same target. The assay can be described thus: GR-EFC Redistribution (AID 451; calls by dose curve; also: potency is read from the fitted curve at half-maximal effect). Particulars: CHO-K1 GR-EFC translocation, beta-gal luminescence, 2 h. The method, boiled down: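 CHO-K1 cells expressing nuclear EA and GR-ED fragments of b-gal; compounds titrated up to 46 uM final, 2 h at 37 C. GR nuclear translocation read as complemented b-gal luminescence after 1 h RT detection.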

In assay [12] the target is ATP-dependent 6-phosphofructokinase (Trypanosoma brucei brucei) (UniProt O15648). The assay can be described thus: qHTS Assay to Find Inhibitors of T. brucei phosphofructokinase: hit validation (AID 492961). Also: % is scaled to controls: 0 for no effect and ±100 for the full control effect. In outline:
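Luminescence from ADP-Glo reports ADP generated as T. brucei PFK (1.25 nM) phosphorylates 0.5 mM fructose-6-phosphate using 0.1 mM ATP. Reactions ran 45 min at room temperature, pH 8.0.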

The target in assay [13] is Luciferin 4-monooxygenase (Photinus pyralis) (UniProt P08659). The assay can be described thus: Biochemical firefly luciferase enzyme assay for NPC (AID 624030).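 Also: purified P. pyralis luciferase at 10 nM with luciferin and ATP substrate; 0% = DMSO and -100% = full luciferase inhibition by PTC124 control; nearly all actives have a fitted effect of over 70% in size.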 The method, boiled down:
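Purified P. pyralis luciferase at 10 nM in 50 mM Tris Acetate (final), luminescence read within 5 minutes of enzyme addition to compounds. Activity normalised to PTC124 versus DMSO; concentration-response curves classed by r2, magnitude and activity.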

A short description of assay [14]: S16 Schwann cell PMP22 intronic element firefly luciferase assay (AID 624032). Also: nearly all actives have a fitted effect of over 30% in size. Also: potency is read from the fitted curve at half-maximal effect.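 As to activity change, negative = inhibition: plate controls were DMSO for no effect and PTC124 positive control mean for full effect.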 In outline: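 Rat S16 Schwann cells stably carrying firefly luciferase driven by a PMP22 intronic element, in 10% FBS, treated 24 h at 37 C. ONE-Glo luminescence normalized to PTC124 control and DMSO (0%); curves classed by r2, magnitude and activity.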
Assay [15] is described as follows: qHTS profiling for inhibitors of Plasmodium falciparum proliferation (AID 504749).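 Also: 0% = DMSO vehicle and full inhibition = artemisinin control; nearly all actives have a fitted effect of over 60% in size.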 Particulars: P. falciparum in erythrocytes, SYBR Green DNA, 72 h, at 12.8 µM (top of the series). The method, boiled down: (§1)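 Each compound contacts P. falciparum-infected red blood cells for 72 h at 37 C; lysis buffer (Tris, EDTA, saponin, Triton X, SYBR Green I) is added and fluorescence measured next morning; values normalized to controls.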

The subject of assay [16] is C2A. The assay is described as above. Particulars: P. falciparum in erythrocytes, SYBR Green DNA, 72 h; series mostly up to 28.7 µM. In outline: as §1
The subject of assay [17] is CP192. The description is as above. Particulars: P. falciparum in erythrocytes, SYBR Green DNA, 72 h; series mostly up to 28.7 µM. In outline:
as §1

Assay [18] concerns CP262. The description is as above. Particulars: P. falciparum in erythrocytes, SYBR Green DNA, 72 h; series mostly up to 28.7 µM. In outline: as §1
The subject of assay [19] is CP286. The description is as above. Particulars: P. falciparum in erythrocytes, SYBR Green DNA, 72 h; series mostly up to 28.7 µM. In outline:
as §1

Assay [20] relates to FAB9. Described as above. Particulars: P. falciparum in erythrocytes, SYBR Green DNA, 72 h; series mostly up to 28.7 µM. The method, boiled down: as §1
The mark [21] stands for this setting: measured here: cell count channel max response.
Setting [22] is: measured here: lipid channel max response.

Several values for one entry are separate records, joined by “and”; a condition that tells them apart may be missing. Equal entries are not always repeated. Inconclusive results are not listed. Some compounds were tested as several samples or in several runs, with calls that do not always agree. Activity calls are given as the source filed them. Unless noted, calls follow the shape of the dose curve; as a rule, active = well fitted curve in the direction sought with a large enough effect; inconclusive = small, poorly fitted or top-dose-only effect, or another doubt; inactive = no such curve, though single readings can be large; an effect the other way counts as inactive or inconclusive.

ATP-dependent 6-phosphofructokinase (Trypanosoma brucei brucei), sequence (O15648 whole entry, looked up): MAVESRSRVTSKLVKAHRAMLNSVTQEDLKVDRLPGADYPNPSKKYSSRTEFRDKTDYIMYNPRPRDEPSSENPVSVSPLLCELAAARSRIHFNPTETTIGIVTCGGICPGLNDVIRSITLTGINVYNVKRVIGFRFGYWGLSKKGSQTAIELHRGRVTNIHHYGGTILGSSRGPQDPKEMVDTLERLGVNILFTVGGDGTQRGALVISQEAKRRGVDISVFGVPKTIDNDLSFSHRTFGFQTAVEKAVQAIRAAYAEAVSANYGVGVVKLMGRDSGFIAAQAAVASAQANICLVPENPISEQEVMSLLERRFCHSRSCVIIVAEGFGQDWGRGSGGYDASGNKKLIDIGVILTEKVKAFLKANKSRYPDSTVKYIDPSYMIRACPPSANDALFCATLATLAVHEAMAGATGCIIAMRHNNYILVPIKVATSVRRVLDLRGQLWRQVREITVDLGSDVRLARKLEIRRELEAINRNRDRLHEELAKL
3',5'-cyclic-AMP phosphodiesterase 4B (Homo sapiens), sequence (Q07343 whole entry, looked up): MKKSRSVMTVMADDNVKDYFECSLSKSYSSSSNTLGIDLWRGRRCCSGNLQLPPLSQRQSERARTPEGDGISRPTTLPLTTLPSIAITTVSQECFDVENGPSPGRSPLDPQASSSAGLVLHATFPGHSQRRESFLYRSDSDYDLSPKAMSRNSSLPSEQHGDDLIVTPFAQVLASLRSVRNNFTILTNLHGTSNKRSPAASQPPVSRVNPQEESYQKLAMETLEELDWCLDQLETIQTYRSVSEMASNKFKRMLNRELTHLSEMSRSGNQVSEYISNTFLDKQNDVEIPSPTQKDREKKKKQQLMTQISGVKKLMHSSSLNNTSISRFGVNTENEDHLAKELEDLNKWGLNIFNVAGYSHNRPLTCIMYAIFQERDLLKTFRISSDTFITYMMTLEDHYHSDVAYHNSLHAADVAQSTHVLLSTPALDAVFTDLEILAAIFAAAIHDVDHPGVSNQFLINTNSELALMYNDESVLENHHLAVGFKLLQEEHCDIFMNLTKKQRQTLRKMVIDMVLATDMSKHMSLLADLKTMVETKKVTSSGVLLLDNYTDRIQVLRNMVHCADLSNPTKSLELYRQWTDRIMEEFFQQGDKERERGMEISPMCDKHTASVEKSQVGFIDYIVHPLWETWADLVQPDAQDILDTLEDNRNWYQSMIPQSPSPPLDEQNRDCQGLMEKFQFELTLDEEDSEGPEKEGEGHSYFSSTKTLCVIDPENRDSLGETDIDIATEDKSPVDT
Cytochrome P450 3A4 (Homo sapiens), sequence (P08684 whole entry, looked up): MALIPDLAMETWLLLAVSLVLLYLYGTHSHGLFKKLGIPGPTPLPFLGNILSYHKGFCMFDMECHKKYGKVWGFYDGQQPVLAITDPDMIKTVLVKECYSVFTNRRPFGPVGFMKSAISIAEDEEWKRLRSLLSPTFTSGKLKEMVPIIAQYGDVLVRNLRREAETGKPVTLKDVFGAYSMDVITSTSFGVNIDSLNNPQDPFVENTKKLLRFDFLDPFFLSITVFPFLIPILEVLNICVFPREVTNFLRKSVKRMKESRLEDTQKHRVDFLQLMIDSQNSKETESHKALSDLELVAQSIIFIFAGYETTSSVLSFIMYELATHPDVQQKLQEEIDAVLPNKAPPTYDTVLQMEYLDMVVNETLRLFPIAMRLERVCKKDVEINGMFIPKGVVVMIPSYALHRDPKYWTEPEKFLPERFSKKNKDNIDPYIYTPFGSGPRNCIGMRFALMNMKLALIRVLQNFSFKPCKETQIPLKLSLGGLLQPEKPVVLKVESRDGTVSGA
Luciferin 4-monooxygenase (Photinus pyralis), sequence (P08659 whole entry, looked up): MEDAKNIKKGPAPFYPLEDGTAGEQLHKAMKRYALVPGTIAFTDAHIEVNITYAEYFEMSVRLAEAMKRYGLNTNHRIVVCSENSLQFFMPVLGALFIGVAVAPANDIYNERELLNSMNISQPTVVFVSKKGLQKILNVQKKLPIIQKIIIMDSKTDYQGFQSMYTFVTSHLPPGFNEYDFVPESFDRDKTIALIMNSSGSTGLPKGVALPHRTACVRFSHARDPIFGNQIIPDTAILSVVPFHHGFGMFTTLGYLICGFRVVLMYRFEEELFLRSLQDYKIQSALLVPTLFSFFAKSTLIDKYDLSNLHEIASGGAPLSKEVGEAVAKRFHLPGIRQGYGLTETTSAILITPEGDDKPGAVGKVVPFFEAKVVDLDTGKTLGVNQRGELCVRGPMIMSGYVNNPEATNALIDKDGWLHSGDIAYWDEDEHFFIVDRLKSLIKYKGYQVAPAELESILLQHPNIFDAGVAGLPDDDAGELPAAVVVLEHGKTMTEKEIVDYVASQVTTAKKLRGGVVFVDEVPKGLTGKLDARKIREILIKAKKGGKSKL
Ubiquitin carboxyl-terminal hydrolase 1 (Homo sapiens), sequence (O94782 whole entry, looked up): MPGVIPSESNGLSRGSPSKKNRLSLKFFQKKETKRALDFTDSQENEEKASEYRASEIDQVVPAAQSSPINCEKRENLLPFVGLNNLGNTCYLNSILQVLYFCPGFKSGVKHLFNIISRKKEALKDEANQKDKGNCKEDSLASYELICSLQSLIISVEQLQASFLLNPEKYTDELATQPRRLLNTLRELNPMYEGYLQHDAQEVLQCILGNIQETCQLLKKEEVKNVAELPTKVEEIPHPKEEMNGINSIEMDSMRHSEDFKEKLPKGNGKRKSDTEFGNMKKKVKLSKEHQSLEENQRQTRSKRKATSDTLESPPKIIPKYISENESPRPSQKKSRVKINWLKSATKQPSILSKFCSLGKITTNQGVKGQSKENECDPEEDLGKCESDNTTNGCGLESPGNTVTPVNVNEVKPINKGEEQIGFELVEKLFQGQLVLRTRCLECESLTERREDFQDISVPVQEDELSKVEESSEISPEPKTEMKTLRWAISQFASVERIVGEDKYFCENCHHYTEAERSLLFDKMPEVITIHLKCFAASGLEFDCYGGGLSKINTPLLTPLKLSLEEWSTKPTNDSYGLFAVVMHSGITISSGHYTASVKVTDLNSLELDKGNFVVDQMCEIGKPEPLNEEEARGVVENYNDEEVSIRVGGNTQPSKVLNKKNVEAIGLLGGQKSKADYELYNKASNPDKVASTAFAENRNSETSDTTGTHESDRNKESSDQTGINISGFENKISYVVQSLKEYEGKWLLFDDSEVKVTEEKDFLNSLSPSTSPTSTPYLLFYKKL

For `COc1ccc2c(c1OC)C(=O)O[C@H]2[C@H]1c2cc3c(cc2CCN1C)OCO3`, the result in [1], in assay [4] and in [5] was inactive. In addition, in assay [2], the Potency was 25.1 µM (active) and inactive and 31.6 µM (active). Besides, the results for the activity change, negative = inhibition in [3] (at 17.2 µM (top of the series)), in assay [3] (at 38 µM (top of the series)) and in assay [8] (at 25.7 µM (top of the series)) were -1.79% (inactive), 9.14% (inactive) and 3% (inactive), respectively. The Potency entry in [6], in [7] and in assay [9] was “inactive” throughout. The max response in assay [8] (setting [21]) was -6.69%; in assay [8] (setting [22]) it was -2.42%.
Take `Clc1ccc(CS[C@@H](Cn2ccnc2)c2ccc(Cl)cc2Cl)cc1`: the compound was classed as inactive in [1]. For the same compound, the activity change, negative = inhibition in assay [8] (at 25.7 µM (top of the series)) is -2.77% (inactive). The max response in assay [8] (setting [21]) was -14.6%; in assay [8] (setting [22]), -18.3%.
On to `C[C@@]12CCC(=O)C=C1C=C[C@H]1[C@H]3CC[C@](O)(CCC(=O)O)[C@]3(C)CC[C@@H]12`, for which the result in assay [1], in assay [4] and in assay [5] was inactive. Besides, the Potency result in assay [2], in [12], in assay [9], in assay [13], in assay [14] and in assay [16] was “inactive” throughout. For the same compound, the Potency entry in assay [17], in assay [18], in [19] and in assay [20] was “inactive” throughout. The figures for the activity change, negative = inhibition in assay [3] (at 17.2 µM (top of the series)) and in assay [8] (at 25.7 µM (top of the series)) were -1.71% (inactive) and -0.688% (inactive), respectively. The Potency in assay [10] and in assay [11] was > 20.6 µM (inactive) throughout. Further, the max response in assay [8] (setting [21]) is -7.2%; in assay [8] (setting [22]) it was -8.17%. The activity, negative = inhibition in assay [15] (parasite line A) is 9.22% (inactive); in assay [15] (parasite line B), 6.42% (inactive).
With `CC[C@@H]1[C@@H]2C[C@H]3[C@H]4N(C)c5ccccc5[C@@]45C[C@@H]([C@@H]2[C@@H]5O)N3[C@H]1O`, the call in assay [1], in assay [4] and in [5] was inactive. Also, the Potency result in assay [2], in assay [6], in assay [12], in assay [9], in [13] and in assay [14] was “inactive” each time. Further, the Potency entry in [16], in assay [17], in assay [18], in assay [19] and in [20] was “inactive” throughout. Besides, the activity change, negative = inhibition in assay [3] (at 17.2 µM (top of the series)) is -7.21% (inactive); in assay [8] (at 25.7 µM (top of the series)) it was -1.86% (inactive). Also, the Potency in assay [10] and in assay [11] was > 20.6 µM (inactive) throughout. For the same compound, the max response came to 1.73% in assay [8] (setting [21]) and 1.93% in [8] (setting [22]). For the same compound, the activity, negative = inhibition in assay [15] (parasite line A) is -1.56% (inactive); in [15] (parasite line B) it was 7.76% (inactive).
Turning to `C[C@@]12CC[C@H]3[C@@H](CC[C@@H]4C[C@H]5S[C@H]5C[C@]43C)[C@H]1CC[C@H]2O`, the call in assay [1], in assay [4] and in assay [5] was inactive. Besides, the Potency in assay [2] is 25.1 nM (active); in [10] it was > 20.6 µM (inactive); in assay [11], > 20.6 µM (inactive); in [14], 7.75 µM (active). Besides, the activity change, negative = inhibition was -8.3% (inactive) in [3] (at 17.2 µM (top of the series)) and -4.67% (inactive) in assay [8] (at 25.7 µM (top of the series)). The Potency result in assay [7], in assay [12], in assay [13], in [16], in assay [17] and in [18] was “inactive” each time. The Potency entry in [19] and in assay [20] was “inactive” each time. In addition, the max response in [8] (setting [21]) was -19.3%; in assay [8] (setting [22]), -23.9%. Further, the activity, negative = inhibition in assay [15] (parasite line A) was 2.41% (inactive); in assay [15] (parasite line B), 1.96% (inactive).
Take `CCc1cccc(CC)c1N(COC)C(=O)CCl`: the activity change, negative = inhibition in assay [8] (at 57.5 µM (top of the series)) was 1.98% (inactive). Also, the max response was -0.808% in assay [8] (setting [21]) and 0.291% in [8] (setting [22]). The Potency entry in [9] is “inactive”.
